Measurements as given in PubChem BioAssay AID1851 (National Center for Advancing Translational Sciences (NCATS), 2009).
About 2,600 (16%) of roughly 16,000 compounds were called active. About 20% were inconclusive and are not listed. The list is a sample of the results. Values without a mark were called inactive. The call rests on the fitted dose curve; in most records, active means well fitted curve in the direction sought with a large enough effect; inconclusive means small, poorly fitted or top-dose-only effect, or effect the other way; inactive means no such curve, though single readings can be large or run the other way.

Molecular target: Cytochrome P450 2D6 (Homo sapiens) (UniProt P10635)
Sequence (P10635 whole entry, looked up): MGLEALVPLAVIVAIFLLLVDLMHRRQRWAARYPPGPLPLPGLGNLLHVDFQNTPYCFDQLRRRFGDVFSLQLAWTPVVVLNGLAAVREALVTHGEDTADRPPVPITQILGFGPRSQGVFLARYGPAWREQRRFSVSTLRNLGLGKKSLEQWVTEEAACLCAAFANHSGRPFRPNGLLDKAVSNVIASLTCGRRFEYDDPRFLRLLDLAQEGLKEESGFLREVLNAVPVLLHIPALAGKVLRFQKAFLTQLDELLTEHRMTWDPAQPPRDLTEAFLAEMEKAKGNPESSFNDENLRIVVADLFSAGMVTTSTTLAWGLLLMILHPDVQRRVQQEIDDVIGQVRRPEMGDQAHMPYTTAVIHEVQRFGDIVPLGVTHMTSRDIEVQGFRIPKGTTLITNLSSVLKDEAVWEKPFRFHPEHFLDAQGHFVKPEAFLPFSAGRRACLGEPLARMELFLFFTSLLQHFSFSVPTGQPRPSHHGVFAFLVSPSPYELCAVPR
Test: Cytochrome panel assay with activity outcomes
Conditions: recombinant CYP, pro-luciferin dealkylation, luminescence, p450-cyp2d6; series mostly up to 57.1 µM; activity, negative = inhibition: at the top concentration
On the % scale 0 is the no-effect control and ±100 the full control effect.

| SMILES | activity, negative = inhibition | AC50 |
| --- | --- | --- |
| CC(C)(CO[C@H]1C[C@H]2CC[C@@]1(C)C2(C)C)[N+](=O)[O-] | 11.9% [at 11.4 µM] |  |
| CCN(CC)C(=O)COc1ccc(S(=O)(=O)N2CCOCC2)cc1 | 22.3% |  |
| O=C(NCCOc1nc(N2CCOCC2)nc(N2CCOCC2)n1)Nc1ccccc1 | 6.07% |  |
| CCOc1ccc(-n2c(SCC(=O)Nc3ccccc3C)n[nH]c2=O)cc1 | -12.1% |  |
| CCC1C(=O)OCC1Cc1cncn1C (configuration not stated) | -17.8% |  |
| CN(C(=S)Nc1ccccc1F)C1(c2ccccc2Cl)CCCCC1=O (configuration not stated) | -6.2% |  |
| Nc1ccc(S(=O)(=O)NC(=O)c2ccccc2)cc1 | 10.2% [at 25.6 µM] |  |
| CCOC(=O)C(C)Sc1ncc(OC)c(Sc2ccc(Cl)cc2)n1 (configuration not stated) | -12.6% |  |
| Cc1cccc(C)c1NC(=O)CSc1nc(C)c(CC(=O)c2ccc(Br)cc2)c(C)c1C#N | -9.75% |  |
| CC(C(=O)NC1CCCC1)N(C(=O)c1snc(C(N)=O)c1N)c1ccc2c(c1)OCCO2 (configuration not stated) |  | 14.1 µM (active) |
| O=S(=O)(O)[C@@H](c1ccccc1)[C@@H](O)c1ccccc1 | 4.68% [at 11.4 µM] |  |
| COc1cc(/C=C(\C#N)C(=O)c2ccc(O)c(O)c2)cc(I)c1O | -8.81% |  |
| Cc1cccc(OCCSCc2nc3ccccc3[nH]2)c1 |  | 0.282 µM (active) |
| N#C/C(=C\Nc1ccccn1)C(=O)C1CC1 | 5.79% [at 11.4 µM] |  |
| N#C/C(=C\NC(=S)c1ccncc1)c1nc2ccccc2s1 | -9.99% [at 11.4 µM] |  |
| CC(=O)N1CCC[C@@]2(CCN(c3ccncc3)C2)C1 | -5.51% |  |
| CN=C(NC#N)Nc1ccc(C2=NNC(=O)C[C@@H]2C)cc1 | -20.2% |  |
| CC1(C)Cc2c(sc3nc(SCC(=O)NCc4ccccc4)n(-c4ccccc4)c(=O)c23)CS1 |  | 3.55 µM (active) |
| Cc1nc2sccn2c(=O)c1Cl | 5.34% |  |
| O=C(N/N=C/c1ccc([N+](=O)[O-])s1)c1ccccc1Br | -20.2% |  |
| Cn1ncc2c(Nc3cccc(Cl)c3)nc(Nc3cccc(Cl)c3)nc21 | 16.7% [at 11.4 µM] |  |
| Cc1ccnc2nc(C(=O)OCC(=O)Nc3ccc4c(c3)OC(F)(F)O4)nn12 | -21.3% |  |

| SMILES | activity, negative = inhibition | AC50 |
| --- | --- | --- |
| CC(C)NC(=O)N1CCC2(CC1)CCN(S(C)(=O)=O)CC2 |  | 15.8 µM (active) |
| N[C@@H]1[C@@H]2[C@@H]3C[C@H]4N(CC[C@@]14C(=O)C(=O)O)CC3=CCO[C@@H]2CC(=O)O | -4.74% [at 11.4 µM] |  |
| N#CCCn1c(=O)c(-c2ccc(F)cc2)nc2cnc(Oc3cccc(Cl)c3)nc21 | 1.43% |  |
| Cc1ccc(NC(=O)CCC(=O)NNC(=O)c2cccs2)c(C)c1 | -9.16% |  |
| COc1cccc(-c2cc(C(F)(F)F)n3ncc(S(=O)(=O)c4ccccc4)c3n2)c1 | 2.47% |  |
| CN[C@@H](c1ccncc1)[C@@H](NC)c1ccncc1 | -10.1% [at 11.4 µM] |  |
| CCSc1ncnc2c1sc1nc(-c3ccco3)c3c(c12)CC(C)(C)OC3 | -3.51% |  |
| Cc1cccc(C)c1NC(=O)CS(=O)CC(=O)NCCCc1ccccc1 (configuration not stated) | -1.79% |  |
| Cc1ncc([N+](=O)[O-])n1CCOC(=O)NC(NCc1ccccc1)C(Cl)(Cl)Cl (configuration not stated) | -19.7% |  |
| CN1CCC2(CC1)CCN(S(=O)(=O)c1ccccc1)CC2 | 2.59% |  |
| COc1ccc(NC(=O)c2cc(C(C)C)on2)cc1OC | -22.8% |  |
| Cc1ccc(C(=O)NC(=S)N2CC(C)OC(C)C2)cc1[N+](=O)[O-] (configuration not stated) | -2.21% |  |
| C[C@@](N)(Cc1c[nH]c2ccccc12)C(=O)O | 5.35% [at 11.4 µM] |  |
| COc1ccc(CNCCC(c2ccc(OC(C)C)cc2)C(C)C)cc1OC (configuration not stated) |  | 0.251 µM (active) |
| O=S(=O)(/N=C(/Nc1ccccn1)c1ccccc1)c1ccc(Cl)cc1 | 17.3% |  |
| O=C(CNS(=O)(=O)c1ccc(Br)s1)N1CCC(N2CCCCC2)CC1 |  | 12.6 µM (active) |
| C[C@@H]1O[C@@H](O)[C@@H](O)[C@H](O)[C@H]1O | -0.841% [at 11.4 µM] |  |
| Cc1nc2cnc(N(C)C)nc2n(C)c1=O | -12.7% |  |
| Clc1ccccc1-c1nccc(-n2ccnc2)n1 |  | 7.94 µM (active) |
| C[C@H]1/C=C\CC(=O)OC[C@H](C)C(=O)N2CCC[C@@H]2C(=O)OC1 | -8.94% [at 11.4 µM] |  |
| Clc1ccc(Cl)c(Nc2ccnc(SCc3ccccc3)n2)c1 | -0.772% [at 11.4 µM] |  |
| Cc1cccc(CNc2nc(-c3cccc(NS(C)(=O)=O)c3)nc3ccccc23)c1 |  | 12.6 µM (active) |

| SMILES | activity, negative = inhibition | AC50 |
| --- | --- | --- |
| N#Cc1c(-c2ccccc2)cc(-c2ccccc2)nc1SCc1nnc(-c2ccccc2)o1 | 27.3% |  |
| CN(CCC#N)C(=O)c1ccc(CNS(=O)(=O)c2ccc(F)cc2)cc1 |  | 28.2 µM (active) |
| COC(=O)c1cc(OC)c(OC)cc1NC(=O)CSc1ccccc1 | 4.67% |  |
| COc1ccccc1-c1cncnc1NCCc1cnc[nH]1 |  | 10 µM (active) |
| CNC(=O)CCc1nc(-c2ccc(C(C)(C)C)cc2)no1 | 1.62% |  |
| COc1ccc(S(=O)(=O)N(CC(=O)NCC2CCCO2)c2ccc(F)cc2)cc1OC (configuration not stated) | -5.47% |  |
| COc1cccc(Cn2c(=O)c(-c3cccc(C#N)c3)nc3cnc(OC)nc32)c1 | -6.2% |  |
| CCCC[C@H](CC)CN1CN(C[C@@H](CC)CCCC)CC(C)(N)C1 |  | 1.26 µM (active) |
| C[C@@H]1CN2[C@H](c3ccc(Br)cc3)[C@H](C)CC[C@H]2C(=O)O1 | -10.6% [at 11.4 µM] |  |
| COc1ccc(NC(=O)CCNS(=O)(=O)c2ccc3c(c2)c(=O)n(C)c(=O)n3C)cc1 | 1.38% |  |
| CSc1nc(-c2ccc(C)cc2)nc(C(Cl)Cl)n1 | -0.974% |  |
| CC(C)C(=O)NC(=S)Nc1ccccc1C(=O)Nc1ccccc1 | 0.519% |  |
| COc1ccc(C(C(=O)NC2CCCCC2)N(C(=O)CCCC(=O)Nc2ccccn2)c2ccc3c(c2)OCCO3)cc1 (configuration not stated) | -29.2% |  |
| CC(=O)OC[C@@H]1O[C@@H](O/N=C2/C[C@@H](O)[C@@H](O)[C@@H]3[C@@H]4C(=O)N(C(C)(C)C)C(=O)[C@H]4CC[C@H]23)[C@H](OC(C)=O)[C@H](OC(C)=O)[C@@H]1OC(C)=O | 3.1% [at 11.4 µM] |  |
| COc1ccc2[nH]cc(CCNc3ncnc4ccc(-c5c(C)noc5C)cc34)c2c1 |  | 6.31 µM (active) |
| C=CCn1c(SCC(=O)N2CCc3ccccc3C2)nc2ccccc2c1=O |  | 15.8 µM (active) |
| CCCSc1cc(N2CCCC2)nc(-c2ccccc2)n1 | -6.04% |  |
| Cc1cccc(-c2c3c(=O)n(C)c(=O)n(C)c3cn2C2CCCCC2)c1 | -15.1% |  |
| COc1cccc(/C(O)=C2/C(=O)C(=O)N(c3cc(C)on3)C2c2cccs2)c1 (configuration not stated) | -0.296% |  |
| CCCn1c(N)[n+](CC(=O)c2ccco2)c2ccccc21 |  | 0.708 µM (active) |
| O=C(O)[C@@H]1CCCN1Cc1cc2ccccc2c2ccccc12 | 10.3% [at 11.4 µM] |  |
| CCOC(=O)C(=CNc1ncccc1C)C(=O)OCC |  | 8.91 µM (active) |

| SMILES | activity, negative = inhibition | AC50 |
| --- | --- | --- |
| CCOC(=O)/C(C#N)=C\c1ccc(OCC(=O)Nc2ccc(C)cc2C)c(OC)c1 | 9.89% |  |
| CCn1c(-c2ccc3ncccc3c2)n[nH]c1=S | -1.86% |  |
| CN(C)c1ncc2nc(-c3ccc(F)cc3)c(=O)n(Cc3cccs3)c2n1 | 7.31% |  |
| Cc1cc2ccccc2n1CCNC(=O)c1ccccc1 |  | 2.51 µM (active) |
| COc1ccccc1CNCC(O)(c1ccc(Cl)cc1)c1ccc(Cl)cc1 |  | 0.316 µM (active) |
| Cn1c(=O)cc(OCC(=O)NCc2cccnc2)c2ccccc21 | -25.4% |  |
| CC(C)C(O)(C(C)C)C(C)C | 8.61% [at 11.4 µM] |  |
| OCCCN=C1CCCCC1 | -10.2% [at 11.4 µM] |  |
| Cc1cccc2c1Oc1ccccc1[C@@H]2NC(=O)c1ccc([N+](=O)[O-])cc1 | 13.1% [at 11.4 µM] |  |
| CCN(CC)c1cc(C)c2cc(NC(=O)CNC(C)=O)ccc2n1 | -22.7% |  |
| CCNc1ncc2nc(CCc3ccccc3)c(=O)n(-c3ccc(OC)cc3)c2n1 |  | 0.251 µM (active) |
| Cc1c(NC(=O)CN2CCN(c3ccccc3)CC2)c(=O)n(-c2ccccc2)n1C | 2.48% |  |
| COc1cc(NC(=S)Nc2ccc(S(=O)(=O)N3CCOCC3)cc2)cc(OC)c1OC | -17.6% |  |
| CCOc1nc(NC(C)C)nc(NC(C)C)n1 | 2.84% |  |
| COC(=O)C/C=C\[C@@H](C)[C@@H](/C=N\O[C@@H](C)c1cn([C@H]2COC[C@H]2O)nn1)OC | 15.1% [at 11.4 µM] |  |
| CCOC(=O)c1[nH]c2cc3c(cc2c1NC(=O)CN1CCC2(CC1)OCCO2)OCO3 | 3.18% |  |
| COc1ccc(C(=O)Nc2cc(C(C)=O)c(/C=C/N(C)C)oc2=O)cc1 | -2.29% |  |
| CC1CCCC(NC(=O)C2CCN(S(=O)(=O)N3CCOCC3)CC2)C1C (configuration not stated) | 24.2% |  |
| COc1cccc(-c2cncnc2NCCN2CCOCC2)c1 |  | 10 µM (active) |
| Nc1nc2c(c(=O)[nH]1)N[C@H](CCNc1ccc(C(=O)O)cc1)CN2 | 1.76% [at 11.4 µM] |  |
| CCOC(=O)c1nnn(-c2nonc2N)c1-c1ccccc1 | 5.69% |  |
